Experimental data taken from PubChem BioAssay (EPA / NIEHS).
The source made the active and inactive calls. The calls were made as follows: active = hit-call score of the fitted dose curve at least 0.9, where 1 is the maximum; inactive = score below 0.9.

Columns and labels:
[1] = ATG_GLI_CIS: Attagene CIS-FACTORIAL HepG2 Assay for human Zinc Finger Protein GLI1 (AID 2282945); settings: HepG2, Attagene cis-factorial reporter mRNA, GLI element; actives raise or lower the signal
Outline: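 Bidirectional curve fits relative to DMSO, using reporter mRNA levels from RT-PCR plus capillary electrophoresis. Cells were HepG2 transiently carrying cis-regulated reporter constructs, harvested 24 h after dosing.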

[2] = ATG_GRE_CIS: Attagene CIS-FACTORIAL HepG2 Assay for human Glucocorticoid Response Elements (GRE) (AID 2282947); settings: HepG2 GRE cis-reporter, Attagene multiplex mRNA; actives raise or lower the signal
Outline: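 Multiplexed cis-reporter mRNA induction, HepG2, 24 h post-dose. RT-PCR, FAM-labelled, HpaI-digested amplicons by CE. Bidirectional fit vs DMSO.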

[3] = ATG_ISRE_CIS: Attagene CIS-FACTORIAL HepG2 Assay for human Interferon Regulatory Factor 1 (IRF1) binding to an Interferon-Stimulated Response Element (ISRE) (AID 2282948); settings: HepG2 ISRE cis-reporter (Attagene), mRNA transcription readout; actives raise or lower the signal
Outline: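 Read-out: fluorescent RT-PCR products resolved by capillary electrophoresis, reporting endogenous transcription factor activity via ISRE-driven reporter mRNA in transfected HepG2 cells dosed for 24 h; gain or loss fitted relative to DMSO.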

[4] = ATG_M_32_CIS: Attagene CIS-FACTORIAL HepG2 Assay for M32 Transcription Factor (Internal Marker) (AID 2282949); settings: HepG2 Attagene cis-factorial M32 reporter, mRNA; actives raise or lower the signal;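 also: background control marker of the multiplexed CIS panel rather than a real target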
Outline: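 Using DMSO as baseline, bidirectional curve fits were applied to reporter mRNA signals. These came from transiently transfected HepG2 cells exposed for 24 h, with RNA analysed by RT-PCR, FAM primer extension, HpaI digestion and CE.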

[5] = ATG_M_06_CIS: Attagene CIS-FACTORIAL HepG2 Assay for M06 Transcription Factor (Internal Marker) (AID 2282950); settings: HepG2 Attagene CIS-FACTORIAL M06 internal marker reporter; actives raise or lower the signal
Outline: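 HepG2 cells transiently transfected with cis-regulated multiple reporter transcription units were exposed to chemical for 24 h; reporter mRNA was quantified by RT-PCR, 6-FAM primer labelling, HpaI digestion and capillary electrophoresis, fitted bidirectionally against DMSO.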

[6] = target: Hypoxia-inducible factor 1-alpha (Homo sapiens) (UniProt Q16665); assay: ATG_HIF1a_CIS: Attagene CIS-FACTORIAL HepG2 Assay for human Hypoxia Inducible Factor 1 (HIF1A) (AID 2282951); settings: HepG2 Attagene cis-factorial HIF1a reporter transcription; actives raise or lower the signal
Outline: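 Fluorescence intensity of capillary-separated, 6-FAM-labelled reporter amplicons gives mRNA induction in HepG2 cells carrying transfected cis-promoter reporter units; cells exposed 24 h, responses fitted up or down from DMSO.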

[7] = target: Hepatocyte nuclear factor 6 (Homo sapiens) (UniProt Q9UBC0); assay: ATG_HNF6_CIS: Attagene CIS-FACTORIAL HepG2 Assay for human Hepatocyte Nuclear Factor 6 (HNF6) (AID 2282952); settings: HepG2 Attagene cis-factorial HNF6 reporter transcription; actives raise or lower the signal
Outline: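 Endogenous transcription factor activity in human HepG2 liver cells was captured through cis-regulated reporter constructs. After 24 h treatment, reporter mRNA was measured by RT-PCR with capillary electrophoresis, and activity was fitted in both directions relative to DMSO.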

[8] = target: Heat shock factor protein 1 (Homo sapiens) (UniProt Q00613); assay: ATG_HSE_CIS: Attagene CIS-FACTORIAL HepG2 Assay for human Heat Shock Transcription Factor 1 (HSE) (AID 2282953); settings: HepG2 HSE cis-reporter, Attagene RNA transcription; actives raise or lower the signal
Outline: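 HepG2 cells transiently transfected with multiple reporter transcription units under cis-regulatory promoter control, measuring endogenous transcription factor activity. After 24 h chemical exposure, reporter mRNA quantified by RT-PCR, fluorescent labelling, HpaI digestion and capillary electrophoresis; bidirectional fit versus DMSO.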

[9] = ATG_MRE_CIS: Attagene CIS-FACTORIAL HepG2 Assay for human Metal Responsive Element (MRE) (AID 2282954); settings: HepG2 MRE cis-reporter transcription, Attagene multiplex; actives raise or lower the signal
Outline: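 Multiplexed cis-reporter assay in human HepG2 liver cells, 24 h incubation with test chemical. Reporter transcripts measured by RT-PCR and capillary electrophoresis; values from bidirectional curve fitting versus DMSO.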

Measured: AC50

Sequence of Hepatocyte nuclear factor 6 (Homo sapiens) (Q9UBC0 whole entry, looked up): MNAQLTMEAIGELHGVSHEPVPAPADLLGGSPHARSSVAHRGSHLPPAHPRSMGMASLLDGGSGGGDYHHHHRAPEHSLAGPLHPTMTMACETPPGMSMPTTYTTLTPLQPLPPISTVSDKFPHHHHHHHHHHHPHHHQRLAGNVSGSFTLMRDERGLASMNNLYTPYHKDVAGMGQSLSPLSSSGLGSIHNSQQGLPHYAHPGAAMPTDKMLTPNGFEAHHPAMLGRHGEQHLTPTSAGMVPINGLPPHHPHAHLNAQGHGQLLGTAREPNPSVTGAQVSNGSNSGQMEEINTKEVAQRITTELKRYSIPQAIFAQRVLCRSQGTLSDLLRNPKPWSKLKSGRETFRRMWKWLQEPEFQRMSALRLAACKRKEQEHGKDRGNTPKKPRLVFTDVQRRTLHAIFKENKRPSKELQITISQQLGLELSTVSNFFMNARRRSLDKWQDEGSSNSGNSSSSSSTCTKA
Sequence of Hypoxia-inducible factor 1-alpha (Homo sapiens) (Q16665 whole entry, looked up): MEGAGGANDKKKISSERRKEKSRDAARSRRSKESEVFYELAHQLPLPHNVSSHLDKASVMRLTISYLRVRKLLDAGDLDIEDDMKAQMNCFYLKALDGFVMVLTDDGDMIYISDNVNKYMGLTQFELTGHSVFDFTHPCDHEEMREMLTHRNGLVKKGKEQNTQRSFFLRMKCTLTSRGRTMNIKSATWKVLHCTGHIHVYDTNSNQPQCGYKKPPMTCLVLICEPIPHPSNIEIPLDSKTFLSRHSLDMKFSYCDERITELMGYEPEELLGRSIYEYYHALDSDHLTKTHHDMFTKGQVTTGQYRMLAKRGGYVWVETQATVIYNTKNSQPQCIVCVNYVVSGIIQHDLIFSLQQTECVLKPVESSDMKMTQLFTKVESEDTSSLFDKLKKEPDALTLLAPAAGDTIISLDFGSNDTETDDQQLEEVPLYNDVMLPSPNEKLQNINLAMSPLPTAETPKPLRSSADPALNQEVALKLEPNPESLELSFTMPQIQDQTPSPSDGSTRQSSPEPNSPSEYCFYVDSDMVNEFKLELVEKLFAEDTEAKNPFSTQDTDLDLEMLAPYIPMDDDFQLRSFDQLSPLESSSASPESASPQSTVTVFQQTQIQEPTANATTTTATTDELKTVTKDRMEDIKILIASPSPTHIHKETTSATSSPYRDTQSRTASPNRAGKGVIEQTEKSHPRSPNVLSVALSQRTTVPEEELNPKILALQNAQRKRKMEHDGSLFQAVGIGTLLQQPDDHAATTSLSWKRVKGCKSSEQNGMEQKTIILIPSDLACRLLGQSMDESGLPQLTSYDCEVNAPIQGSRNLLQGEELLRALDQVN
Sequence of Heat shock factor protein 1 (Homo sapiens) (Q00613 whole entry, looked up): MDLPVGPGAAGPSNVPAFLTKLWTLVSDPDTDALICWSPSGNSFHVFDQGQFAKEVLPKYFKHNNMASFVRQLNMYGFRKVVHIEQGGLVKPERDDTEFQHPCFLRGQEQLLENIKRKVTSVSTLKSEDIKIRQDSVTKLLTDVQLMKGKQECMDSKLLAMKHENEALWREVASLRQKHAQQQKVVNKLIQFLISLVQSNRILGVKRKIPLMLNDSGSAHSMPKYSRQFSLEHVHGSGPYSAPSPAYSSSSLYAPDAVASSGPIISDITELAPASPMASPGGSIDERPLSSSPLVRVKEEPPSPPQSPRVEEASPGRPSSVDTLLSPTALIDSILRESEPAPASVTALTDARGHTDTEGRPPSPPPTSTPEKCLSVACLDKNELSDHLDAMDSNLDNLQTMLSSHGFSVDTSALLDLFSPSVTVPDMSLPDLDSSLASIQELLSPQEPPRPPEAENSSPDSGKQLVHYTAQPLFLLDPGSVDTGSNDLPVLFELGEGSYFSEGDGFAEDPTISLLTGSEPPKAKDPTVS

CC=C(C)C(C)=O
inactive: all assays above

O=C(Cl)c1ccc(C(=O)Cl)cc1
inactive: all assays above

C=C(C)C(=O)OCCOC(=O)C(=C)C
inactive: all assays above

C[Si](C)(C)N[Si](C)(C)C
inactive: all assays above

C=CC(C)(O)CC/C=C(\C)CC (configuration not stated)
inactive: all assays above

CCCCOCC(C)O (configuration not stated)
inactive: all assays above

CC(=O)CC(=O)Nc1ccccc1C
inactive: all assays above

CC(C)CC(=O)OCc1ccccc1
not listed: [4]
inactive: all other assays above

C=CCCCCCCCCO
inactive: all assays above

Nc1nc(N)nc(-c2ccccc2)n1
not listed: [6]
inactive: all other assays above

CC(=O)OCc1ccccc1
not listed: [4]
inactive: all other assays above

CCCCNS(=O)(=O)c1ccc(C)cc1
not listed: [6]
inactive: all other assays above

C=Cc1cccc(C)c1
not listed: [6]
inactive: all other assays above

CC1(C)[C@@H]2CC[C@@]1(C)C(=O)C2
not listed: [4]
inactive: all other assays above

Fc1ccc(Br)cc1
not listed: [6]
inactive: all other assays above

C=C1C[C@H]2[C@@H]3C=C(C)C4=CC(=O)CC[C@]4(C)[C@H]3CC[C@]2(C)[C@@]1(OC(C)=O)C(C)=O
active: [2] 0.057 µM | [8] 96.4 µM | [9] 74.1 µM
not listed: [4]
inactive: all other assays above

C[Si]1(C)O[Si](C)(C)O[Si](C)(C)O[Si](C)(C)O[Si](C)(C)O1
not listed: [4]
inactive: all other assays above

O=S(=O)(O)c1ccc(N=Nc2c(O)ccc3ccccc23)cc1
active: [6] 3 µM
not listed: [4]
inactive: all other assays above

N#Cc1ccc(C2CCCc3cncn32)cc1 (configuration not stated)
not listed: [4]
inactive: all other assays above

COC(Cc1ccccc1)OC
not listed: [4] | [6]
inactive: all other assays above

O=C(OCCc1ccccc1)c1ccccc1
inactive: all assays above

CCCC=C(C=O)CC
inactive: all assays above

C1CNCCN1
not listed: [3]
inactive: all other assays above

O=C1CCCCCCCCCCC1
not listed: [4]
inactive: all other assays above

NC(=O)Nc1ccccc1
not listed: [4]
inactive: all other assays above

c1ccc2c(c1)[nH]c1ccccc12
not listed: [3]
inactive: all other assays above

O=C1CCCCC1C1CCCCC1 (configuration not stated)
inactive: all assays above

O=C(C=Cc1ccccc1)OCCc1ccccc1
active: [3] 77.6 µM | [9] 40.4 µM
inactive: all other assays above

N#CC1(N)CCCCC1
inactive: all assays above

CC(C)c1cc(C(C)C)cc(C(C)C)c1
active: [1] 146 µM | [3] 176 µM | [4] 162 µM
inactive: all other assays above

Cc1ccc2c(c1)CCCN2
not listed: [4]
inactive: all other assays above

O=C1c2ccccc2C(=O)c2cc(S(=O)(=O)O)ccc21
inactive: all assays above

CC(Cl)COP(=O)(OCC(C)Cl)OCC(C)Cl (configuration not stated)
not listed: [4]
inactive: all other assays above

C=CC(=O)OCCCCCCCCCC
not listed: [6]
inactive: all other assays above

CCOC(=O)/C=C\C(=O)OCC
inactive: all assays above

c1ccc(Nc2cccc3ccccc23)cc1
active: [1] 54 µM | [3] 24.8 µM | [7] 51.8 µM | [8] 53.8 µM | [9] 49.7 µM
inactive: [2] | [5] | [6]

CCC(=O)C1CC(C(C)C)CC=C1C (configuration not stated)
inactive: all assays above

Clc1cc(Cl)c(Cl)c(Cl)c1Cl
active: [6] 27.7 µM
inactive: all other assays above

CC(C)COC(=O)CC(C(=O)OCC(C)C)S(=O)(=O)O (configuration not stated)
inactive: all assays above

C=Cc1ccc(OC(C)=O)cc1
not listed: [6]
inactive: all other assays above

CCCC(CC)c1ccccc1 (configuration not stated)
not listed: [6]
inactive: all other assays above

Cc1ccc(S(=O)(=O)N=C=O)cc1
not listed: [4]
inactive: all other assays above

COCC(=O)O
not listed: [6]
inactive: all other assays above

CC(=O)OC/C=C(/C)CCC=C(C)C
not listed: [6]
inactive: all other assays above

CC(C)CCCCCOC(=O)CS
not listed: [2] | [3]
inactive: all other assays above

CC1=CCC2CC1C2(C)C (configuration not stated)
not listed: [2]
inactive: all other assays above

Cc1c(C(=O)c2c[nH]n(C)c2=O)ccc(S(C)(=O)=O)c1C1=NOCC1
not listed: [2]
inactive: all other assays above

CC(C)c1ccc(O)c(C(C)C)c1
not listed: [3]
inactive: all other assays above

CC(=O)OC(C)c1ccccc1 (configuration not stated)
not listed: [3] | [4]
inactive: all other assays above

C=CC(=O)NCOCCCC
not listed: [2]
inactive: all other assays above

CCCCCCCCCC[N+](C)(CCCCCCCCCC)CCC[Si](OC)(OC)OC
active: [3] 17.4 µM | [7] 11 µM
not listed: [2] | [4]
inactive: all other assays above

COc1cc(C)ccc1O
not listed: [3]
inactive: all other assays above

CC(=O)OCCc1ccccc1
not listed: [2] | [3]
inactive: all other assays above

CC1=CC=C(C(C)C)CC1
not listed: [2]
inactive: all other assays above

c1ccc2cnccc2c1
not listed: [2] | [6]
inactive: all other assays above

CC(C)c1cccc(C(C)C)c1N
not listed: [2]
inactive: all other assays above

CCCCCCCCCC(C)=O
not listed: [2] | [6]
inactive: all other assays above

CC1=CC(C)C(C=O)CC1 (configuration not stated)
not listed: [2]
inactive: all other assays above

CC/C=C\CCOC(=O)c1ccccc1O
not listed: [3]
inactive: all other assays above

CCCC1CCCC(=O)O1 (configuration not stated)
not listed: [2]
inactive: all other assays above

CC(=O)C(C)C
not listed: [2]
inactive: all other assays above

COC(OC)(C(=O)c1ccccc1)c1ccccc1
active: [9] 43.5 µM
not listed: [3] | [6]
inactive: all other assays above
